# Test results reported in PubChem BioAssay AID651597 (National Center for Advancing Translational Sciences (NCATS), 2012).
# Hit rate of the full screen: of about 1,100 compounds, about 390 (35%) were called active. About 30% were inconclusive and are not listed. The list shows a part of the results. Values without a mark were called inactive. Calls follow the shape of the dose curve; as a rule, active = well fitted inhibition curve with a large enough effect; inconclusive = small, poorly fitted or top-dose-only effect; inactive = flat fitted curve, though single readings scatter.
# Biological target: Luciferin 4-monooxygenase (Photinus pyralis) (UniProt P08659)
# Assay: qHTS of Nrf2 Activators: Hit Validation in Secondary FLuc Assay; also: nearly all actives have a fitted effect of over 65% in size
# Conditions: firefly luciferase inhibition counter-screen, luminescence; series mostly up to 57.5 µM; activity, negative = inhibition: at the top concentration
# Outline: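 Counter-screen on purified firefly luciferase with ATP and D-luciferin at Km concentrations; compounds flagged if they inhibit the enzyme, indicating possible reporter stabilization rather than ARE activation.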
# % is scaled to controls: 0 for no effect and ±100 for the full control effect; potency is read from the fitted curve at half-maximal effect.
Structure (SMILES),Potency,"activity, negative = inhibition"
c1ccc(-c2cc3c(ccc4nonc43)nn2)cc1,,-18.2%
Cc1[nH]c2ccccc2c1N=Nc1ccccc1C(=O)O,8.49 µM (active),
O=c1cc(/C=C/c2ccccc2)oc2ccccc12,2.13 µM (active),
COc1ccc(O)c(-c2cc(-c3ccc(F)cc3)n[nH]2)c1,4.78 µM (active),
Cc1nn(C)c(C)c1/C=C(/C(=O)C(C)(C)C)n1cncn1,inactive,
COC1=C(C)C(O)=C(C(=O)/C=C/c2ccccc2)C(=O)C1(C)C,,-7.39%
COc1ccc(Nc2nc(C)nc3sc4c(c23)CCC4)cc1O,,-21.5%
Cc1ccc(C(=O)OCc2c(C)noc2C)cc1NC(=O)c1ccco1,,1.47%
O=C(/C(C=Nc1ccc(F)cc1)=C(/O)c1ccco1)C(F)(F)F,10.7 µM (active),
COc1ccc(Cl)cc1NC(=O)CCS(=O)(=O)c1cccc2nonc12,,-0.0594%
N#Cc1c(NC(=O)c2ccc([N+](=O)[O-])o2)sc2c1CCC2,1.69 µM (active),
Brc1ccc(-c2nnc(-c3cccnc3)c3conc23)cc1,,-20.3%
O=[N+]([O-])c1cnc(Nc2ccc(Cl)cn2)c([N+](=O)[O-])c1,,1.13%
O=C(Nc1ccc(F)cc1)c1cc2ccccc2o1,0.953 µM (active),
[O-][n+]1onc2c1CCc1c-2nn(-c2ccccc2Cl)[n+]1[O-],,7.06%
Nc1ccccc1C=C1Cc2ccccc2C1=O,0.426 µM (active),
CS(=O)(=O)c1nc(S(=O)(=O)c2ccc(Cl)cc2)c(N2CCC3(CC2)OCCO3)s1,,-1.6%
COc1ccc(OC)c(/C=C(\C#N)c2nc(-c3ccc(F)cc3)cs2)c1,,-25.1%
Cc1ccc(-c2nc(C=Nc3ccc(O)cc3)c(O)o2)cc1,2.69 µM (active),

Structure (SMILES),Potency,"activity, negative = inhibition"
Cc1c(CN(C)C)c2c(n1C)C(=O)c1ccc(Br)cc1-2,,7.53%
COc1nc(-c2ccccc2)cc(-c2ccccc2)n1,,-16.4%
Cc1ccc(-c2cc(-c3cccc(F)c3)n[nH]2)c(O)c1,1.2 µM (active),
O=C(Nc1cc2nn(-c3ccccc3)nc2cc1Cl)c1ccco1,0.849 µM (active),
CCOC(=O)CCn1c(=O)c2cccn2c2cccnc21,,-1.77%
FC(F)(F)c1cc(-c2ccco2)nc(-n2nnc3ccccc32)n1,,-18.6%
Brc1cc(Br)c2nc(-c3cccs3)ccc2c1,3.01 µM (active),
N#C/C(=C\c1ccccc1)c1ccccn1,9.53 µM (active),
Clc1cc(-c2ccccc2)nc(-c2ccccc2)n1,,1.58%
CS/C(=C\C(=O)c1ccco1)Nc1ccccc1Cl,2.69 µM (active),
C/C(=N\NC(=O)c1cccc(Br)c1)c1ccccn1,8.49 µM (active),
CCOc1cc2ccccc2cc1C(=O)Nc1ccccn1,5.36 µM (active),
CCCc1cc(C(N)=O)c(NC(=O)c2ccco2)s1,3.01 µM (active),
COC(=O)c1ccccc1NC(=O)c1cc(-c2ccco2)on1,,-22.9%
CNc1ccc(-c2nc(-c3ccco3)no2)cc1[N+](=O)[O-],0.0849 µM (active),
CC1CCc2c(cc(-c3ccccc3)n2-c2ccc(C(=O)NC(C)C)cc2)C1 (stereo unspecified),,-5.3%
O=C1C(=Cc2ccco2)CCCC1=Cc1ccco1,2.69 µM (active),
CC(C)N1C/C(=C/c2cccnc2)C(=O)/C(=C/c2cccnc2)C1,,-1.87%
COc1ccccc1CNC(=O)COC(=O)c1cc(-c2ccco2)nc2ccccc12,5.36 µM (active),

Structure (SMILES),Potency,"activity, negative = inhibition"
O=C(NN=Cc1cccc([N+](=O)[O-])c1)c1cccc2ccccc12,,-21%
COc1ccccc1NC(=O)/C(C#N)=C/C=C/c1ccco1,,-4.16%
COc1ccc(Cl)cc1NC(=O)c1cc(-c2ccco2)on1,,-4.62%
O=C(NC(=S)Nc1ccc(Br)cn1)c1cccs1,0.19 µM (active),
O=C(CSc1nccc(-c2cccs2)n1)Nc1cccc(Cl)c1,,-5.97%
O=[N+]([O-])c1ccccc1/C=N/Nc1nccnc1Cl,13.5 µM (active),
CC(=O)Nc1ccc(S(=O)(=O)c2ccnc3cc(Cl)ccc23)cc1,,-10.5%
Cc1cc(Br)ccc1NC(=O)CNC(=O)Cn1ncc(Cl)c(Cl)c1=O,,-3.69%
CC(=O)Nc1nc2cccc([N+](=O)[O-])c2s1,,-5.67%
CCNc1nc(NCC)nc(N(C)/N=C/c2ccco2)n1,,0.966%
O=c1oc2ccccc2cc1-c1csc(Nc2ccc(O)cc2)n1,1.35 µM (active),
O=S1(=O)C=C(Sc2nc3cc(Cl)ccc3o2)c2ccccc21,0.849 µM (active),
CC(C)Cc1cc(-c2ccco2)c(C#N)c(N)n1,,-13.5%
Cc1ccc2c(N)c(C(=O)c3ccccc3)sc2n1,9.53 µM (active),
Nc1ccc2c(c1)Cc1c(F)cccc1-2,7.57 µM (active),
COC(=O)[C@@H]1Cc2c([nH]c3ccccc23)C(C)(C)N1C(=O)CCl,,3.08%
COc1ccc(Cl)cc1NC(=O)CSc1c2c(nc3ccccc13)CCC2,,1.24%
O=C(Nc1ncnc2sc3c(c12)CCC3)c1ccco1,,0.673%
